# Test results reported in paper PMC5836133, “The intracellular immune receptor Rx1 regulates the DNA-binding activity of a Golden2-like transcription factor”.
# Whole data set: some 16,000 sequences, median “e-score” near -0.044, cut for the highest 2% near 0.38. The sample holds the highest values, similar sequences and a random draw of the others, so the mix is not that of the screen.
# Target: T1, GST-NbGlk1(82-244) (Nicotiana benthamiana)
# T1 chain: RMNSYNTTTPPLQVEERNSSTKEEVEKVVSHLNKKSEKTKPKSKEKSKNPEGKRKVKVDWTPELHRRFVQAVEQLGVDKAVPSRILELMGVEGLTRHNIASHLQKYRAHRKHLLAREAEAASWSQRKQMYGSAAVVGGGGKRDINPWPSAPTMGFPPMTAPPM
# Experiment: protein-binding microarray; NbGlk1 is a Golden2-like transcription factor of Nicotiana benthamiana; high values mean tight binding
# Details: protein: recombinant; tags: GST (pTH6838); dsDNA, one strand shown
row,Sequence,binding signal
1,AATCAGAT,0.341 ± 0.0502 E-score
2,ATCCACAT,0.256 ± 0.0906 E-score
3,AACGTATA,0.225 ± 0.0359 E-score
4,ATCTCCAT,0.335 ± 0.0406 E-score
5,AATCCTGA,0.399 ± 0.0138 E-score
6,ATCGTAAT,0.375 ± 0.0645 E-score
7,ATGATTTG,0.257 ± 0.0544 E-score
8,AAAATTTT,0.271 ± 0.0157 E-score
9,AAATCCAA,0.426 ± 0.042 E-score
10,ATCCGGGG,0.279 ± 0.0126 E-score
11,ATTTGTAA,0.266 ± 0.0497 E-score
12,AATCGGAT,0.357 ± 0.0422 E-score
13,ACAGATTC,0.429 ± 0.0275 E-score
14,AATCCTAA,0.395 ± 0.0218 E-score
15,ATCCACCC,0.255 ± 0.0461 E-score
16,ATATAATC,0.297 ± 0.00596 E-score
17,ACATAATC,0.327 ± 0.0217 E-score
18,CACTGATA,0.208 ± 0.181 E-score
19,ACAATCAA,0.223 ± 0.00556 E-score
20,ACGTATCG,0.2234 ± 0.00122 E-score
21,AATTAGAT,0.224 ± 0.00637 E-score
22,AAATCCGG,0.441 ± 0.0267 E-score

row,Sequence,binding signal
1,ATCTTTCA,0.247 ± 0.0983 E-score
2,AGCGGATA,0.27 ± 0.022 E-score
3,ATATTGGA,0.241 ± 0.0475 E-score
4,AGTTGGAT,0.269 ± 0.0791 E-score
5,ATATCGAG,0.296 ± 0.0718 E-score
6,AAGATTGT,0.297 ± 0.0412 E-score
7,ATCCCCAT,0.277 ± 0.00736 E-score
8,AATCGCTG,0.234 ± 0.00581 E-score
9,ATATCTAG,0.392 ± 0.0205 E-score
10,AAATCGGT,0.325 ± 0.0221 E-score
11,ATATCGTG,0.348 ± 0.0162 E-score
12,ATAGATAC,0.26 ± 0.0116 E-score
13,AAATACGT,0.267 ± 0.0537 E-score
14,AAATCTGA,0.469 E-score
15,ATTTGTAC,0.228 ± 0.0254 E-score
16,ATATATAC,0.227 ± 0.00145 E-score
17,AGATAGAT,0.267 ± 0.0623 E-score
18,AAATCTCG,0.4626 ± 0.00233 E-score
19,AAATCAGC,0.363 ± 0.0041 E-score
20,ATCCCGTA,0.31 ± 0.0475 E-score
21,ATTCTAGA,0.2 ± 0.0443 E-score
22,ACCTAGAT,0.291 ± 0.0209 E-score

row,Sequence,binding signal
1,ACGAATCT,0.403 ± 0.0288 E-score
2,AGATTTGA,0.327 ± 0.0876 E-score
3,AATATGAT,0.222 ± 0.00614 E-score
4,ACATGGAT,0.276 ± 0.0921 E-score
5,AAAATACG,0.286 ± 0.0671 E-score
6,AATCGCCT,0.225 ± 0.129 E-score
7,ATAATCAA,0.216 ± 0.00752 E-score
8,AAATTACA,0.281 ± 0.0554 E-score
9,AGATACCT,0.216 ± 0.0648 E-score
10,CAGATCCG,0.266 ± 0.0152 E-score
11,AATCTCGC,0.411 ± 0.0281 E-score
12,ACGTATAA,0.241 ± 0.0276 E-score
13,AGTATCAG,0.272 ± 0.0918 E-score
14,AAATCGGG,0.354 ± 0.0193 E-score
15,AACAGATA,0.271 ± 0.00439 E-score
16,ATCTGCGA,0.35 ± 0.033 E-score
17,ATCCTATA,0.326 ± 0.0829 E-score
18,AAATTACG,0.317 ± 0.00783 E-score
19,AAAATCGA,0.381 ± 0.0174 E-score
20,AAAATCAC,0.36 ± 0.0307 E-score
21,ACTAATAT,0.2093 ± 0.00102 E-score
22,AAATCGAT,0.336 ± 0.0651 E-score

row,Sequence,binding signal
1,ATATTTCC,0.369 ± 0.00928 E-score
2,AATCCAGA,0.349 ± 0.0199 E-score
3,AATCATGT,0.304 ± 0.0651 E-score
4,ACGATTCT,0.362 ± 0.0226 E-score
5,ACGAGATA,0.2747 ± 0.00202 E-score
6,ACGATTAC,0.407 ± 0.0433 E-score
7,ATATCCCA,0.3708 ± 0.000904 E-score
8,CAATCAGG,0.294 ± 0.0424 E-score
9,CAATCCCG,0.284 ± 0.05 E-score
10,AGATCTCG,0.431 ± 0.0229 E-score
11,AATTTATA,0.264 ± 0.104 E-score
12,ATCAGAAG,0.24 ± 0.0447 E-score
13,ATATTGAG,0.214 ± 0.00643 E-score
14,ATAATCTA,0.334 ± 0.0306 E-score
15,AGATTCTG,0.4694 ± 0.00442 E-score
16,AATCCGGC,0.3885 ± 0.00169 E-score
17,AATCTCGT,0.436 ± 0.0316 E-score
18,ATCGAATC,0.354 ± 0.00608 E-score
19,ATATCGAA,0.272 ± 0.135 E-score
20,ATTTCAGA,0.265 ± 0.0287 E-score
21,AATCCCTA,0.281 ± 0.0127 E-score
22,AAATCTAG,0.452 ± 0.0158 E-score

row,Sequence,binding signal
1,AATCTTCT,0.41 ± 0.0267 E-score
2,AGAATCAC,0.373 ± 0.0542 E-score
3,ATCCTCAT,0.212 ± 0.0808 E-score
4,CACGGATA,0.231 ± 0.0138 E-score
5,ATCCTTAC,0.266 ± 0.0362 E-score
6,AATTTCCT,0.255 ± 0.00447 E-score
7,ATCCATTG,0.253 ± 0.0582 E-score
8,AATCTTCG,0.404 ± 0.0151 E-score
9,ATATTTTC,0.363 ± 0.0153 E-score
10,AACGAAAT,0.344 ± 0.0502 E-score
11,ACAAATAA,0.23 ± 0.0836 E-score
12,ATTATTAA,0.205 ± 0.0755 E-score
13,CAGATTTC,0.4864 ± 0.00115 E-score
14,AAATTGCG,0.262 ± 0.0556 E-score
15,ACAGATTA,0.362 ± 0.0124 E-score
16,AAATCCTA,0.417 ± 0.00908 E-score
17,AAGCATAT,0.213 ± 0.0284 E-score
18,ATATTGAT,0.248 ± 0.0795 E-score
19,AATCGAAC,0.213 ± 0.0388 E-score
20,AGAATTTG,0.293 ± 0.0716 E-score
21,AAACAGAT,0.229 ± 0.0973 E-score
22,AACACAAT,0.213 ± 0.0479 E-score
